About 79,000 compounds went through this panel and 15% of them were active in at least one assay; those are over-represented in the sample as a whole. Unmarked numbers belong to inactive results. The source made the active and inactive calls. No stated cut-off is given here; in the data, active means growth inhibition above about 70%; inactive means the rest.
Assay: NCI Yeast Anticancer Drug Screen. Data for the rad50 strain (AID 155);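 further: 0% = growth of vehicle-only cultures of the same strain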
Conditions: S. cerevisiae rad50 strain growth inhibition; at 50.0 µM; active compounds read high
Method in brief: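 Growth of the mutant yeast was measured after compound exposure and referenced to vehicle-treated cultures.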
`CCCCOc1ccc(Br)cc1` gave a growth inhibition of 12.3%.
Work on `CC(C)NC(=O)N(C(=O)C(F)(F)F)C(C)C` yielded a growth inhibition of -0.95%.
With `CC(C)CNc1ncnc2c1cnn2C` the growth inhibition was -1.65%.
Compound `CC(C)(O)C(c1ccccc1)S(=O)(=O)O` (centres undefined) has a growth inhibition of -2.5%.
Work on `CN(C)C(=O)/C=C/C(=O)O` (tested in a mixture with another compound) yielded a growth inhibition of -1.25%.
For `CC1(C)CCCCCCC2CC2CCCCCC(C)(C)C1=O` (centres undefined), the growth inhibition was 1%.
Compound `Nc1ncnc2c1[nH]c(=S)n2C1OC(CO)C(O)C1O` (centres undefined) has a growth inhibition of 14.4%.
With `CCOc1ccccc1C(=O)OCCCc1ccccc1` the growth inhibition was -1%.
`Cc1cc(Cl)ncc1[N+](=O)[O-]` gave a growth inhibition of -12.2%.
For `Clc1ccc(C2=CSC3=NCCN23)cc1`, the growth inhibition was 3.45%.
Work on `COc1ccc2[nH]c(=O)c(C(C)=O)c(O)c2c1` yielded a growth inhibition of 3%.
In the case of `Cc1ccccc1NCc1ccccc1`, the growth inhibition is reported as 25.8%.
Work on `N#Cc1c2ccccc2c(C#N)c2ccccc12` yielded a growth inhibition of -4.5%.
For `O=c1[nH]c2cc([N+](=O)[O-])ccc2nc1/C(=N/Nc1ccccc1)C(O)c1ccc(C(O)/C(=N\Nc2ccccc2)c2cnc3cc([N+](=O)[O-])ccc3n2)cc1` (centres undefined), the growth inhibition was -4.05%.
For `CCC(C)[N-]c1cccc[n+]1[O-].CCC(C)[N-]c1cccc[n+]1[O-].[Cu+2]` (centres undefined), the growth inhibition was 8.3%.
For `COc1ccc2c(c1)nc1n2C(N)=Nc2ccccc2S1`, the growth inhibition was 44.5%.
`CCOC(=O)NC(=O)c1cn(CCSCCOC(=O)NCCCCCCNC(=O)OCCSCCn2cc(C(=O)NC(=O)OCC)c(=O)[nH]c2=O)c(=O)[nH]c1=O` showed a growth inhibition of 28.7%.
Work on `C#CCOC(=O)[C@@H](C)c1ccc2cc(OC)ccc2c1` yielded a growth inhibition of 11.2%.
Work on `C[Si](C)(C)O/C=C1/CCOC1=O` yielded a growth inhibition of 46.9%.
For `CCN(CC)C(=S)SCCCS(=O)(=O)O`, the growth inhibition was 17.7%.
`OCCSCCCCCCSCCO` showed a growth inhibition of 6.95%.
For `CC(NNC(=S)N1CCC(c2ccccc2)CC1)c1ccc2ccccc2n1` (centres undefined), the growth inhibition was -48.9%.
For `CN(C)c1ccc(C2N(C)CCN2C)cc1`, the growth inhibition was -10.4%.
`O=[N+]([O-])c1ccc(-c2nc3ccncc3[nH]2)cc1` showed a growth inhibition of -22.6%.

Assay: NCI Yeast Anticancer Drug Screen. Data for the mec2-1 strain (AID 157)
Conditions: S. cerevisiae mec2-1 strain, at 50.0 µM, active compounds read high
Method in brief: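 mec2-1 yeast strain, carrying an alteration in DNA damage repair or cell cycle control, was exposed to compounds; growth inhibition was measured relative to vehicle-treated controls.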
`CCC/C(=N/NC(=O)C1CCCO1)c1ccccc1` (centres undefined) showed a growth inhibition of 18.4%.
Compound `O=C(Cc1ccc([N+](=O)[O-])cc1)ON1C(=O)CCC1=O` has a growth inhibition of 2.65%.
Work on `c1ccc(CCc2nc3ccccc3[nH]2)cc1` yielded a growth inhibition of 11.1%.
Work on `COc1cccc(/C=C/C(=O)c2sc(C(N)=S)nc2C)c1O` yielded a growth inhibition of 1.7%.
`O=C1N2Cc3c4ccc5c3CN3C(=O)N6Cc7c(ccc(c7CN1C6(c1ccccc1)C23c1ccccc1)OCCOCCNCCOCCO4)OCCOCCNCCOCCO5` (centres undefined) showed a growth inhibition of -26.2%.
Work on `O=C1OC(/C=C/c2ccccc2)=NC/1=C\C=C\c1ccccc1` yielded a growth inhibition of 14.8%.
In the case of `CCOc1ccc(CO)cc1`, the growth inhibition is reported as 0.2%.
In the case of `CC(=O)OC1(C(=O)OCC2CCCO2)CCCC1` (centres undefined), the growth inhibition is reported as 5.4%.
Compound `O=c1c2c(oc(=Nc3ccccc3)n1-c1ccccc1)CC1(CCCCC1)C2` has a growth inhibition of 1.75%.
`CC(=O)N1N=C(c2ccc(OCC(O)CN3CCN(CC(O)COc4ccc(C5=NN(C(C)=O)C(c6ccccc6)C5)cc4)CC3)cc2)CC1c1ccccc1` (centres undefined) showed a growth inhibition of -25.9%.
With `NC(=O)NC(=O)Cc1ccc([N+](=O)[O-])cc1` the growth inhibition was 0.1%.
Compound `CCOC(=O)CC1(c2ccccc2)OC(=O)c2ccccc21` (centres undefined) has a growth inhibition of 13.2%.
In the case of `[O-]c1c(Cl)c(Cl)c(O[P+](c2ccccc2)(c2ccccc2)c2ccccc2)c(Cl)c1Cl`, the growth inhibition is reported as 99.4% (active).
With `O=C(NC(Cc1ccc(O)cc1)C(=O)O)SCc1ccccc1` (centres undefined) the growth inhibition was 21%.
With `CCC(=O)c1c(O)cc(O)cc1O` the growth inhibition was -15.6%.
With `CC=NC(C)(C)C` the growth inhibition was -9.15%.
Compound `CCCCOc1ccc(Br)cc1` has a growth inhibition of 5.4%.
Work on `CC(C)NC(=O)N(C(=O)C(F)(F)F)C(C)C` yielded a growth inhibition of 7.45%.
`CC(C)CNc1ncnc2c1cnn2C` showed a growth inhibition of 2.9%.
Work on `CC(C)(O)C(c1ccccc1)S(=O)(=O)O` (centres undefined) yielded a growth inhibition of -18.6%.
`CN(C)C(=O)/C=C/C(=O)O` (tested in a mixture with another compound) gave a growth inhibition of -10.3%.
With `CC1(C)CCCCCCC2CC2CCCCCC(C)(C)C1=O` (centres undefined) the growth inhibition was -6.15%.
Work on `Nc1ncnc2c1[nH]c(=S)n2C1OC(CO)C(O)C1O` (centres undefined) yielded a growth inhibition of 6.3%.
In the case of `CCOc1ccccc1C(=O)OCCCc1ccccc1`, the growth inhibition is reported as 9.15%.
`Cc1cc(Cl)ncc1[N+](=O)[O-]` gave a growth inhibition of 14.3%.
In the case of `Clc1ccc(C2=CSC3=NCCN23)cc1`, the growth inhibition is reported as -1.4%.
`COc1ccc2[nH]c(=O)c(C(C)=O)c(O)c2c1` gave a growth inhibition of 6.95%.
`Cc1ccccc1NCc1ccccc1` gave a growth inhibition of -3.2%.
`N#Cc1c2ccccc2c(C#N)c2ccccc12` showed a growth inhibition of -8.15%.
In the case of `O=c1[nH]c2cc([N+](=O)[O-])ccc2nc1/C(=N/Nc1ccccc1)C(O)c1ccc(C(O)/C(=N\Nc2ccccc2)c2cnc3cc([N+](=O)[O-])ccc3n2)cc1` (centres undefined), the growth inhibition is reported as -23.9%.
With `CCC(C)[N-]c1cccc[n+]1[O-].CCC(C)[N-]c1cccc[n+]1[O-].[Cu+2]` (centres undefined) the growth inhibition was -3.9%.
In the case of `COc1ccc2c(c1)nc1n2C(N)=Nc2ccccc2S1`, the growth inhibition is reported as 23.8%.
`CCOC(=O)NC(=O)c1cn(CCSCCOC(=O)NCCCCCCNC(=O)OCCSCCn2cc(C(=O)NC(=O)OCC)c(=O)[nH]c2=O)c(=O)[nH]c1=O` gave a growth inhibition of 20.6%.
Compound `C#CCOC(=O)[C@@H](C)c1ccc2cc(OC)ccc2c1` has a growth inhibition of 4.25%.
Work on `C[Si](C)(C)O/C=C1/CCOC1=O` yielded a growth inhibition of 45.7%.
`CCN(CC)C(=S)SCCCS(=O)(=O)O` gave a growth inhibition of -9.95%.
`OCCSCCCCCCSCCO` gave a growth inhibition of 1.7%.
`CC(NNC(=S)N1CCC(c2ccccc2)CC1)c1ccc2ccccc2n1` (centres undefined) gave a growth inhibition of 9.25%.
Compound `CN(C)c1ccc(C2N(C)CCN2C)cc1` has a growth inhibition of 6.85%.
`O=[N+]([O-])c1ccc(-c2nc3ccncc3[nH]2)cc1` showed a growth inhibition of -7.4%.

Reference: PubChem BioAssay (NCI)
